Where a structure was tested more than once in an assay, its records may differ in their call. Calls of active or inactive are those of the source. Rule for the calls: active = hit-call score of the fitted dose curve at least 0.9, where 1 is the maximum; inactive = score below 0.9.
Biological target: Transcription factor E2F1 (Homo sapiens) (UniProt Q01094)
Assay: ATG_E2F_CIS: Attagene CIS-FACTORIAL HepG2 Assay for human E2F Transcription Factor 1 (AID 2282935)
Conditions: HepG2 Attagene cis-reporter, E2F reporter RNA transcripts; actives raise or lower the signal
Method: ATG_CIS is a cell-based, multiplexed-readout assay that uses HepG2, a human liver cell line, with measurements taken at 24 hours after chemical dosing in a 24-well plate.ATG_E2F_CIS is one of 52 assay component(s) measured or calculated from the ATG_CIS assay. It is designed to make measurements of mRNA induction, a form of inducible reporter, as detected with fluorescence intensity signals by Reverse transcription polymerase chain reaction (RT-PCR) and Capillary electrophoresis technology.Data from the assay component ATG_E2F_CIS was analyzed into 1 assay endpoint. This assay endpoint, ATG_E2F_CIS, was analyzed with bidirectional fitting relative to DMSO as the negative control and baseline of activity. Using a type of inducible reporter, measures of mRNA for gain or loss-of-signal activity can be used to understand the reporter gene at the transcription factor-level as they relate to the gene E2F1. Furthermore, this assay endpoint can be referred to as a primary readout, because this assay has produced multiple assay endpoints where this one serves a reporter gene function. To generalize the intended target to other relatable targets, this assay endpoint is annotated to the dna binding intended target family, where the subfamily is E2F transcription factor.
Human liver HepG2 cells are transiently transfected with multiple reporter transcription units (MRTUs) in 6-well plates using FuGene 6 reagent (Roche; 3 ml FuGene/1 mg DNA). The MRTU constructs are regulated by a cis-regulating element (promoter). […] A major difference between the CIS and TRANS system is that in CIS activities of endogenous TFs are measured, whereas the TRANS assay evaluates changes in activities of exogenous, chimeric NR-Gal4 proteins. […] At the end of 24 hour incubation, total RNA was isolated using TriZol reagent (Invitrogen). The isolated RNA is then reverse-transcribed using oligo(dT) primer and Mo-MLV reverse transcriptase (Invitrogen) with DNAse I (Ambion) treatment for 30 min. The one-tenth of the produced cDNA was amplified by PCR using Taq DNA polymerase (Invitrogen) and two reporter sequence-specific primers. The PCR products were fluorescently labeled by primer extension with 6-arboxyfluorescein (6-FAM) 5'-labeled reporter sequence-specific primer (2 min at 95 C, 20 s at 68 C and 10 min at 72 C) and these products were digested with 5U of HpaI (New England Biolabs) for 2h at 37 C. The fragments were purified using Qiaquick PCR columns (Qiagen), analyzed on an ABI 3130xL genetic analyzer (Applied Biosystems) with peak positions identified by using a set of X-rhodamine (ROX)-labeled MapMarker1000 molecular weight standards (BioVentures). The raw capillary electrophoresis data was processed using Attagraph software (Attagene).

Chain of Transcription factor E2F1 (Homo sapiens) (Q01094 whole entry, looked up): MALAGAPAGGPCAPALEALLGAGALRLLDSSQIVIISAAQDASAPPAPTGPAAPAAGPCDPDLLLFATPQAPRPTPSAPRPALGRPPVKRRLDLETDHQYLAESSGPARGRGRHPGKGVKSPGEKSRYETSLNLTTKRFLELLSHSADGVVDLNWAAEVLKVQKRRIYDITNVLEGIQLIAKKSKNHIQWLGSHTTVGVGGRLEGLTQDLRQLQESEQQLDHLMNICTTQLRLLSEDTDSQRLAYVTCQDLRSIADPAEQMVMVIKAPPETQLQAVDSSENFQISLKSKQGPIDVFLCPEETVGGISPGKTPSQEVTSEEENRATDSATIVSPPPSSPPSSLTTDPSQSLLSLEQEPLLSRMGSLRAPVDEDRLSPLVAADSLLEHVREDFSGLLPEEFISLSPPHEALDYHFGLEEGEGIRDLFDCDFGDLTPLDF

outcome, inactive:
COC(=O)CC(C(C)=O)C(=O)OC (stereo not given)
C=CC(F)(F)C(F)(F)C(F)(F)C(F)(F)F
CCCCN(C)C
OCCN1CN(CCO)CN(CCO)C1
Cc1ccc(N=Nc2c(O)ccc3ccccc23)c(C)c1
Oc1cccc2c(O)cccc12
C=CC(=O)OCCC(F)(F)C(F)(F)C(F)(F)C(F)(F)C(F)(F)C(F)(F)F
Brc1ccc(Oc2ccc(Br)cc2Br)cc1
CC(C)(O)C(=O)c1ccccc1
O=C(OC(=O)C(F)(F)C(F)(F)F)C(F)(F)C(F)(F)F
CCCCCCCCCCCCCCC
O=C1OC2(c3ccccc31)c1cc(I)c(O)c(I)c1Oc1c2cc(I)c(O)c1I
O=C(C=C(O)C(F)(F)F)C(F)(F)F
Brc1cc(Br)c(Oc2c(Br)cc(Br)c(Br)c2Br)cc1Br
O=C(O)CCC(F)(F)C(F)(F)C(F)(F)C(F)(F)C(F)(F)C(F)(F)F
FC(F)(F)N1C(F)(F)C(F)(F)OC(F)(F)C1(F)F
CCCCCCCCC1CCC(=O)O1 (stereo not given)
CC(=O)Nc1ccc(O)cc1
C=CC(C)(CCC=C(C)C)OC(C)=O (stereo not given)
COCN(COC)c1nc(N(COC)COC)nc(N(COC)COC)n1
CCCCCCCCCCCCCCCC(=O)OC
c1cnc2c(c1)ccc1cccnc12
NCCN
O=C(F)C(F)(F)C(F)(F)C(F)(F)C(=O)F
Cc1cncc(C)c1
CC1=CC(=O)c2ccccc2C1=O
NC(=NCCCCCCN=C(N)/N=C(\N)Nc1ccc(Cl)cc1)/N=C(\N)Nc1ccc(Cl)cc1
O=C(c1ccccc1)c1ccccc1
CCCCCC(C)OC(=O)COc1ccc(Cl)c2cccnc12 (stereo not given)
CCN(CC)CC
Nc1cc(Cl)c(-c2cc(Cl)c(N)cc2Cl)cc1Cl
CCOC(=O)CN[C@@H](C(=O)N1CC[C@H]1C(=O)NCc1ccc(/C(N)=N/O)cc1)C1CCCCC1
CCOC(OCC)C(=O)c1ccccc1
O=C(Nc1ccc(Cl)c(Cl)c1)c1cc(Cl)cc(Cl)c1O
O=C1c2ccccc2C(=O)c2c(O)c(O)cc(O)c21
CC(=O)Nc1ccc(S(N)(=O)=O)cc1
Oc1cc2ccccc2cc1O

AC50, active:
CC1COCc2cc3c(cc21)C(C)(C)C(C)C3(C)C (stereo not given) 159 µM
NC(=NCCCCCCN=C(N)/N=C(\N)Nc1ccc(Cl)cc1)/N=C(\N)Nc1ccc(Cl)cc1 48.6 µM
Cc1cc(Cc2cc(C)cc(C(C)(C)C)c2O)c(O)c(C(C)(C)C)c1 170 µM

Source: PubChem BioAssay (EPA / NIEHS)
